# Data taken from PubChem BioAssay (Tox21).
# Several values for one entry are separate records, joined by “and”; a condition that tells them apart may be missing. Identical values can stand only once. Results filed as inconclusive are left out. Where a call stands in place of a potency, no number is given. The source holds several records for some structures; these can differ, active in one and inactive in another. Activity calls are given as the source filed them. Unless noted, the call rests on the fitted dose curve.
# Legend:
# [1] = Nuclear factor erythroid 2-related factor 2/antioxidant responsive element (Nrf2/ARE) small molecule agonists: qHTS cell viability counter screen in human keratinocytes (AID 1919968; active means well fitted curve in the direction sought with a large enough effect in the repeat runs; an effect the other way counts as inactive or inconclusive; further: nearly all actives have a fitted effect of over 55% in size); details: KeratinoSens HaCaT ARE cells viability, CellTiter-Fluor, 24 h; series mostly up to 92.4 µM
# In short: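 CellTiter-Fluor fluorescence, read 1 h after reagent, gave viability in the same wells as the ARE-luciferase assay. KeratinoSens cells (1,500/well) had 23 h compound exposure at 37 C/5% CO2 following 5 h plating.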
# [2] = Nuclear factor erythroid 2-related factor 2/antioxidant responsive element (Nrf2/ARE) small molecule agonists: luciferase reporter gene qHTS assay in human keratinocytes (AID 1919969); details: KeratinoSens HaCaT ARE-luciferase, luminescence, 24 h; series mostly up to 92.4 µM; further: nearly all actives have a fitted effect of over 35% in size
# [3] = biological target: Gonadotropin-releasing hormone receptor (Homo sapiens) (UniProt P30968); assay: Human gonadotropin-releasing hormone receptor (GnRHR) small molecule agonists, calcium flux assay in GnRHR-HEK293 cells (AID 1920063); details: calcium flux fluorescence, agonist mode; series mostly up to 57.6 µM; further: nearly all actives have a fitted effect of over 35% in size
# In short: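 Agonist mode: compounds at 15 concentrations, in triplicate, went onto calcium dye-loaded GnRHR-HEK293 cells. Intracellular calcium was then followed as 480/540 nm fluorescence at 1 s intervals over 3 min.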
# [4] = biological target: KiSS-1 receptor (Homo sapiens) (UniProt Q969F8); assay: Human kisspeptin (KISS1R) small molecule agonists, calcium flux assay in KISS1R-HEK293 cells (AID 1920064; active means well fitted curve in the direction sought with a large enough effect in the repeat runs; an effect the other way counts as inactive or inconclusive); details: KISS1R-HEK293, calcium flux fluorescence, agonist; series mostly up to 76.8 µM
# In short: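 Agonist mode: intracellular calcium rise tracked at 1 s intervals over 3 min (480/540 nm) immediately after compound addition to dye-loaded KISS1R-HEK293 stable cells. Each compound tested at 15 concentrations in triplicate.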
# [5] = G protein-coupled receptor (GPCR) small molecule agonists, calcium flux assay: HEK293 wild type cell line counter screen (AID 1920065); details: HEK293 WT calcium flux, fluorescence, agonist mode; series mostly up to 57.6 µM
# In short: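 Calcium flux counter screen: compound added in agonist mode at 15 concentrations in triplicate to dye-loaded parental HEK293 cells. Fluorescence (480/540) read kinetically for 3 min; ATP served as positive control.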
# [6] = p53 small molecule agonists, cell-based qHTS assay with human liver microsomes (AID 1963577); details: HCT-116 p53RE-bla with human liver microsomes, ratio, 16 h; series mostly up to 66 µM;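 further: p53 response element beta-lactamase reporter cells with liver microsomes plus NADPH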
# In short: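 With metabolic activation: human liver microsomes (0.5 mg/mL final) plus NADPH (0.5 mg/mL final) added alongside compounds to p53RE-bla cells; 16 h 37 C exposure; beta-lactamase read by LiveBLAzer fluorescence.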
# [7] = p53 small molecule agonists, cell-based qHTS assay with rat liver microsomes (AID 1963578); details: HCT-116 p53RE-bla, beta-lactamase ratio, 16 h; series mostly up to 66 µM
# In short: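 Metabolic activation by rat liver microsomes and NADPH, each 0.5 mg/mL final, added right after compounds to p53RE-bla reporter cells (4,000/well, plated 5 h earlier). 16 h at 37 C, then LiveBLAzer substrate for 2 h at room temperature in the dark; fluorescence read-out.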
# [8] = p53 small molecule agonists, cell-based qHTS assay with human liver microsomes: qHTS cell viability counter screen (AID 1963579); details: p53RE-bla HCT-116 viability, ATP luminescence, 16 h, HLM; series mostly up to 66 µM; further: nearly all actives have a fitted effect of over 45% in size
# In short: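 Metabolic activation used human liver microsomes and NADPH, both 0.5 mg/mL final, over 16 hours at 37 C on p53RE-bla cells (4,000/well). Cytotoxicity measured by CellTiter-Glo luminescence, 30 min at room temperature.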
# [9] = p53 small molecule agonists, cell-based qHTS assay: qHTS cell viability counter screen (AID 1963581); details: p53RE-bla HCT-116 viability, ATP luminescence, 16 h; series mostly up to 66 µM; further: nearly all actives have a fitted effect of over 45% in size; further: potency means the concentration at half of the fitted maximal effect
# In short: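 Counter screen read by CellTiter-Glo luminescence (ATP content, 30 min at room temperature), run in the same wells as the beta-lactamase reporter read. HCT-116 p53RE-bla cells saw compounds for 16 h at 37 C.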
# [10] = p53 small molecule agonists, cell-based qHTS assay (AID 1963582; active means well fitted activation curve with a large enough effect in the signal ratio in the repeat runs, not every such curve was filed as active; the % refers to the signal ratio); details: HCT-116 p53RE-bla reporter, beta-lactamase FRET ratio, 16 h; series mostly up to 66 µM
# In short: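 Read-out is beta-lactamase FRET fluorescence after 2 h at room temperature with LiveBLAzer B/G substrate. p53 response element-bla cells were treated 16 h at 37 C with compounds in DMSO, added 5 h after seeding.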
# [11] = biological target: 5-hydroxytryptamine receptor 2A (Homo sapiens) (UniProt P28223); assay: 5-hydroxytryptamine receptor 2A (HTR2A) small molecule antagonists, cell-based qHTS assay (AID 1963586); details: HTR2A-CHO cells, DOI-induced calcium flux, fluorescence; series mostly up to 61.5 µM; further: nearly all actives have a fitted effect of over 45% in size
# In short: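 CHO cells stably expressing human HTR2A were plated for 18 h at 37 C, then loaded with calcium dye for 1 h. Compounds were preincubated 5 min at room temperature before DOI (4 nM solution) was added. Kinetic fluorescence was read for 3 min.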
# [12] = biological target: 5-hydroxytryptamine receptor 2A (Homo sapiens) (UniProt P28223); assay: 5-hydroxytryptamine receptor 2A (HTR2A) small molecule agonists, cell-based qHTS assay (AID 1963587); details: HTR2A-CHO cells, calcium flux fluorescence, agonist mode; series mostly up to 76.8 µM; further: nearly all actives have a fitted effect of over 30% in size; further: potency means the concentration at half of the fitted maximal effect
# In short: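 CHO cells stably expressing human HTR2A, plated 18 h, loaded with calcium dye 1 h at 37 C. Agonist mode: compounds added and intracellular calcium fluorescence recorded kinetically for 2 min at 1 sec intervals.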
# [13] = biological target: Muscarinic acetylcholine receptor M1 (Homo sapiens) (UniProt P11229); assay: Cholinergic receptor muscarinic 1 (CHRM1) small molecule antagonists, cell-based qHTS assay (AID 1963588); details: CHRM1-CHO antagonist mode, calcium flux fluorescence; series mostly up to 61.5 µM; further: nearly all actives have a fitted effect of over 40% in size
# In short: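 Compounds were tested at 15 concentrations in three independent runs. Dye-loaded CHRM1-CHO cells were exposed 5 min at room temperature before stimulation by acetylcholine added at 50nM. Intracellular calcium was read kinetically on FDSS for 3 min.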
# [14] = biological target: Muscarinic acetylcholine receptor M1 (Homo sapiens) (UniProt P11229); assay: Cholinergic receptor muscarinic 1 (CHRM1) small molecule agonists, cell-based qHTS assay (AID 1963589); details: CHRM1-CHO cells, agonist mode, calcium flux fluorescence; series mostly up to 76.8 µM; further: nearly all actives have a fitted effect of over 35% in size
# In short: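 Agonist-mode calcium-flux screen: compounds at 15 concentrations, three independent runs, were pin-transferred onto dye-loaded human CHRM1-CHO cells. Fluorescence was then recorded kinetically every second over minutes.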
# [15] = cAMP Responsive Elements (CRE) small molecule agonists, cell-based qHTS assay (AID 1963590); details: CRE-bla HEK293T, beta-lactamase FRET ratio, 3 h; series mostly up to 92.4 µM
# In short: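 Agonist mode: compound added to CRE-bla HEK 293T cells (2,000/well, 18 h after plating) for 3 h at 37 C/5% CO2. Reporter activity detected via FRET beta-lactamase substrate, 2 h room-temperature loading.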
# [16] = cAMP Responsive Elements (CRE) small molecule antagonists, cell-based qHTS assay (AID 1963591; active means well fitted inhibition curve with a large enough effect in the signal ratio in the repeat runs, not every such curve was filed as active; the % refers to the signal ratio); details: CRE-bla HEK293T, beta-lactamase FRET ratio; series mostly up to 92.4 µM
# In short: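 Antagonist mode: compounds are added alongside the adenylyl cyclase activator NKH477 (0.25 uM final) to CRE-bla HEK293T cells for 3 h. LiveBLAzer FRET substrate, 2 h at room temperature, reports bla expression.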
# [17] = biological target: Beta-2 adrenergic receptor (Homo sapiens) (UniProt P07550); assay: Adrenergic beta2 receptor (ADRB2) small molecule antagonists, cell-based qHTS assay (AID 1963592); details: CHO-ADRB2 cells, isoproterenol-stimulated cAMP HTRF ratio, 0.5 h; series mostly up to 92.4 µM; further: nearly all actives have a fitted effect of over 50% in size
# In short: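 Assay format: CHO-ADRB2 cells, 18-20hr seeding at 37C/5% CO2, then compound plus 1nM isoproterenol agonist mix for 0.5hr RT. Homogeneous time-resolved fluorescence cAMP detection after 1hr, expressed as 665/615 nm ratio.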
# [18] = biological target: D(2) dopamine receptor (Homo sapiens) (UniProt P14416); assay: Dopamine D2 receptor (DRD2) small molecule agonists, cell-based qHTS assay (AID 1963594); details: HEK293-DRD2 cAMP HTRF, agonist mode, 30 min; series mostly up to 92.4 µM; further: nearly all actives have a fitted effect of over 35% in size
# In short: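 HEK293 cells stably expressing human DRD2, pre-treated with PDE inhibitor Ro20-1724 (0.1 mM final) and compound 10 min at room temperature, then stimulated with NKH477 (200nM […]) for 30 min. cAMP read by HTRF (665/620 nm).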
# [19] = p53 small molecule agonists, cell-based qHTS assay with rat liver microsomes: qHTS cell viability counter screen (AID 1963580); details: p53RE-bla HCT-116 + rat microsomes, ATP viability, 16 h; series mostly up to 66 µM; further: nearly all actives have a fitted effect of over 45% in size
# In short: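 Cytotoxicity counter screen: intracellular ATP measured by CellTiter-Glo luminescence in the same wells as the beta-lactamase reporter read, on HCT-116 p53RE-bla cells exposed 16 h at 37 C to compounds with rat liver microsomes and NADPH, each 0.5 mg/mL final.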
# [20] = biological target: D(2) dopamine receptor (Homo sapiens) (UniProt P14416); assay: Dopamine D2 receptor (DRD2) small molecule antagonists, cell-based qHTS assay (AID 1963595; active means well fitted inhibition curve with a large enough effect in the signal ratio in the repeat runs, with a control signal flat; the % refers to the signal ratio); details: HEK293-DRD2 cAMP HTRF antagonist mode; series mostly up to 92.4 µM
# In short: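 DRD2-HEK293; 0.1 mM Ro20-1724; cpd 10 min RT; NKH477 200 nM + quinpirole 12 nM, 30 min RT; HTRF cAMP (cAMP-d2/anti-cAMP cryptate), 665/620 nm ratio after 1 h.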
# Sequence of Gonadotropin-releasing hormone receptor (Homo sapiens) (P30968 whole entry, looked up): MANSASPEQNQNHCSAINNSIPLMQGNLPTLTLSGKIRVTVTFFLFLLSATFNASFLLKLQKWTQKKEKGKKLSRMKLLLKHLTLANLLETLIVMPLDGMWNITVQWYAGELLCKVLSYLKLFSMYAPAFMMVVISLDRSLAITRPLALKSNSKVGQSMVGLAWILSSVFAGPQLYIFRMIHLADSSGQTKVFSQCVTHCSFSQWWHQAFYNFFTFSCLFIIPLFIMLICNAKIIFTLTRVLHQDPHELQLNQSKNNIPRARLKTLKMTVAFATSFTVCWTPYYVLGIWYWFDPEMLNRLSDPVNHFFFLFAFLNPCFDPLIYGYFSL
# Sequence of Beta-2 adrenergic receptor (Homo sapiens) (P07550 whole entry, looked up): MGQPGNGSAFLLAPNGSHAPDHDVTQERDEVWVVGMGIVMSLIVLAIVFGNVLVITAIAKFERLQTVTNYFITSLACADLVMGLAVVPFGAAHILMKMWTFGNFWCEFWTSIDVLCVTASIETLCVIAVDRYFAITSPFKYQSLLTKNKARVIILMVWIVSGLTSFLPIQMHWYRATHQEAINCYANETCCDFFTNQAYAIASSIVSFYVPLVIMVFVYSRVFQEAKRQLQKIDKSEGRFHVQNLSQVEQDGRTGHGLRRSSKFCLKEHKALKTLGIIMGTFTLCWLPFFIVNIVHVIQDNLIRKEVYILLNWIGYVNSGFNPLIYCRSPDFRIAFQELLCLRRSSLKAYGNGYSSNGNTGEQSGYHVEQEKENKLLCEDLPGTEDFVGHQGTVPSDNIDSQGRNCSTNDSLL
# Sequence of Muscarinic acetylcholine receptor M1 (Homo sapiens) (P11229 whole entry, looked up): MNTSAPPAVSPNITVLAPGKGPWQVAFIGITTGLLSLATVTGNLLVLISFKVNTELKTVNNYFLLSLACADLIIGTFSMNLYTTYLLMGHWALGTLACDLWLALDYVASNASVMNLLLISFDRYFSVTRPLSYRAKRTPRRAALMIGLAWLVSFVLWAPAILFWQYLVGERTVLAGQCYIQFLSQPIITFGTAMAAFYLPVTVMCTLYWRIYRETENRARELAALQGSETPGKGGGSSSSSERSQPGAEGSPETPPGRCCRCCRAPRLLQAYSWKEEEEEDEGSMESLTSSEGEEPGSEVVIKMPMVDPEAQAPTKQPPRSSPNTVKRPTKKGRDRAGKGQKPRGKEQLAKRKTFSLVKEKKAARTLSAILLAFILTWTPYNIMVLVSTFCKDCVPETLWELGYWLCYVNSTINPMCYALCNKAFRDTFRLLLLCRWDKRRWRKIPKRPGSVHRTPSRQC
# Sequence of D(2) dopamine receptor (Homo sapiens) (P14416 whole entry, looked up): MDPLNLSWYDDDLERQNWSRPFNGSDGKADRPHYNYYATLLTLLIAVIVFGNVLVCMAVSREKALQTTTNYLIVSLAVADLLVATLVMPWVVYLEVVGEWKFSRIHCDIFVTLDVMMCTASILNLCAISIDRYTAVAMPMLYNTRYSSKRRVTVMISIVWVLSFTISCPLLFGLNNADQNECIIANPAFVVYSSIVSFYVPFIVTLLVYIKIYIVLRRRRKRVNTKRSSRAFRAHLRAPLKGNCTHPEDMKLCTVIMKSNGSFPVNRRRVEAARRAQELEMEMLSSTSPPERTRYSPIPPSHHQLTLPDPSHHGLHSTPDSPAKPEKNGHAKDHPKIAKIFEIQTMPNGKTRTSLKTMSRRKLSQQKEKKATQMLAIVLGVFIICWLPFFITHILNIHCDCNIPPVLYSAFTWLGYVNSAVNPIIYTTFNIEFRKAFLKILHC
# Sequence of 5-hydroxytryptamine receptor 2A (Homo sapiens) (P28223 whole entry, looked up): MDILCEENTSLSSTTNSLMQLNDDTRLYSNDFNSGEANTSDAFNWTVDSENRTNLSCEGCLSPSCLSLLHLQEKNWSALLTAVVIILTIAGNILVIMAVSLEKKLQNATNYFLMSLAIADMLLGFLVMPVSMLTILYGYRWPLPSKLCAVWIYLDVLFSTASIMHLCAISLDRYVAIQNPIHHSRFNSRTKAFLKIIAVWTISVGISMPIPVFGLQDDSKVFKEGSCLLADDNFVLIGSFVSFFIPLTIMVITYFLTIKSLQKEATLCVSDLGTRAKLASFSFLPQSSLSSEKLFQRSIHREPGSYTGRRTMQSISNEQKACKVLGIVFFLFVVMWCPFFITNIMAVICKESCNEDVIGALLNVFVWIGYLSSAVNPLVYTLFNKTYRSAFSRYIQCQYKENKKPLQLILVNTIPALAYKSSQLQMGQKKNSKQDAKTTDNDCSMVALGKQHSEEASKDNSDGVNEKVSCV
# Sequence of KiSS-1 receptor (Homo sapiens) (Q969F8 whole entry, looked up): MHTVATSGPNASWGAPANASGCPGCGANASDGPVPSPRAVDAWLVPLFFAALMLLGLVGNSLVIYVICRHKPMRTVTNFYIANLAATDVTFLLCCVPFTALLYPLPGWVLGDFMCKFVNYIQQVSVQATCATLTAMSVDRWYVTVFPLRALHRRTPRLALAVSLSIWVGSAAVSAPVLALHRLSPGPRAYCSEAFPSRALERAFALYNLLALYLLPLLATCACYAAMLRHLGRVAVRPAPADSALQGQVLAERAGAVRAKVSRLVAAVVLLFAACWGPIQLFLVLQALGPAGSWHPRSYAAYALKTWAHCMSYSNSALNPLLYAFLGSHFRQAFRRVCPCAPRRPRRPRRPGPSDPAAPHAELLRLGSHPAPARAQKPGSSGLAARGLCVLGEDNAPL
SMILES,Potency [1],Potency [2],Potency [3],Potency [4],Potency [5],Potency [6],Potency [7],Potency [8],Potency [9],Potency [10],Potency [11],Potency [12],Potency [13],Potency [14],Potency [15],Potency [16],Potency [17],Potency [18],Potency [19],Potency [20]
C[Si]1(C)O[Si](C)(C)O[Si](C)(C)O[Si](C)(C)O1,inactive,inactive,inactive,inactive,inactive,inactive,inactive,inactive,inactive,inactive,inactive,inactive,inactive,inactive,inactive,inactive,inactive,inactive,–,–
CN(C)CCN(Cc1cccs1)c1ccccn1,inactive,inactive,inactive,inactive,inactive,inactive,inactive,inactive,–,inactive,–,–,–,–,inactive,inactive,inactive,inactive,inactive,inactive
O=S1(=O)CC=CC1,inactive,inactive,inactive,inactive,inactive,inactive,inactive,inactive,inactive,inactive,inactive,37.6 µM (active) and inactive,inactive,inactive,inactive,inactive,–,inactive,–,–
OC[C@@H](O)[C@@H](O[C@@H]1O[C@H](CO)[C@H](O)[C@H](O)[C@H]1O)[C@H](O)[C@@H](O)CO,inactive,inactive,inactive,inactive,inactive,inactive,inactive,inactive,–,inactive,inactive,inactive,inactive,inactive,–,inactive,inactive,inactive,inactive,inactive
CC1(C)S[C@@H]2[C@H](NC(=O)COc3ccccc3)C(=O)N2[C@H]1C(=O)O,inactive,inactive,inactive,inactive,inactive,inactive,inactive,inactive,inactive,inactive,inactive,inactive,inactive,inactive,inactive,–,inactive,inactive,–,inactive
Clc1cc(Cl)c(Cl)cc1Cl,inactive,inactive,inactive,inactive,inactive,inactive,inactive,inactive,inactive and 16.2 µM (active),inactive,inactive,inactive,inactive,inactive,inactive,inactive,–,–,–,inactive
C=C(C)C(=O)OCCCCCC,inactive,inactive,inactive,inactive,inactive,inactive,inactive,inactive,inactive,inactive,inactive,inactive,inactive,inactive,inactive,inactive,inactive,inactive,–,inactive
O=Cc1ccccc1O,inactive,inactive,inactive,inactive,inactive,inactive,inactive,inactive,–,inactive,inactive,inactive,inactive,inactive,inactive,inactive,inactive,inactive,inactive,inactive
